Rows were chosen to be rich in hits. Some 2.3% of all compounds tested hit in one or more screens of this group.
Nrf2 inh: Nrf2 qHTS screen for inhibitors; 360,000 tested, 2.1% active; A549 ARE-Fluc reporter, luciferase luminescence, 18-24 h; AID 504444, 2011; Potency, µM (series often up to 46 µM), for the others: at the top dose activity change, negative = inhibition, actives largely listed as inhibitors; note: potency is the fitted concentration of half-maximal effect; % is set by controls: 0 for no effect and ±100 for the full control effect; nearly all actives have a fitted effect of over 60% in size
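Nrf2 activity is the BugLite luminescence, read 15 min after reagent at room temperature, following CellTiter-Fluor cytotoxicity readout (30 min, 37C). Compound titrations were applied for 18-24 h to 5000 A549 ARE_Fluc cells/well in 5% FBS OPTI-MEM.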
mIDH1 inhibitor: qHTS for Inhibitors of mutant isocitrate dehydrogenase 1 (IDH1): qHTS; Isocitrate dehydrogenase [NADP] cytoplasmic (Homo sapiens), O75874; IDH1-R132H enzyme, NADPH consumption, diaphorase/resazurin fluorescence; 390,000 tested, 0.093% active; Potency, µM (series often up to 76.6 µM), inactives show top-dose activity change, negative = inhibition, usual class: inhibitors; AID 602179, 2012; note: potency is the fitted concentration of half-maximal effect; % is set by controls: 0 for no effect and ±100 for the full control effect; nearly all actives have a fitted effect of over 65% in size
Target sequence (O75874 whole entry R132H, stated change not applied): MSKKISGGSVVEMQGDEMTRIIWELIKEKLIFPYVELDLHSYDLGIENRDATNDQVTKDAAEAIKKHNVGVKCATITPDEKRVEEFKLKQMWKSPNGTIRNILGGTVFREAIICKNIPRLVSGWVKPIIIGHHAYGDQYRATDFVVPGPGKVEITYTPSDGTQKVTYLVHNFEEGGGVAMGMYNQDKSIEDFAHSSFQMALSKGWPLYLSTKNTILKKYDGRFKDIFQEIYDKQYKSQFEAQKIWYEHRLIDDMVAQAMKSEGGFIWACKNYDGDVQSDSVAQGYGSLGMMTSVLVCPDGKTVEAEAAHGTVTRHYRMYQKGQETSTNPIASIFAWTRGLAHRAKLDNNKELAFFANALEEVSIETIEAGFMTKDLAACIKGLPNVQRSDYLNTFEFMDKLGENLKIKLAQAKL
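IDH1-R132H (0.5 ug/mL dispensed) in pH 7.5 Tris buffer was preincubated 30 min with compound, then given a substrate mix of 0.016 mM NADPH and 2 mM alpha-KG for 80 min at room temperature; remaining NADPH was read by diaphorase/resazurin fluorescence.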
Anesthetic bind: qHTS Assay for Identification of Novel General Anesthetics | Ferritin light chain (Equus caballus), P02791 | AID 485281, 2010 | apoferritin/1-aminoanthracene competitive binding, fluorescence | 350,000 tested, 0.074% active | Potency, µM (titrated, usually from 77.5 µM), for inactives: at the top dose activity change, negative = displacement, most hits filed as inhibitors; note: potency is the fitted concentration of half-maximal effect; % is set by controls: 0 for no effect and ±100 for the full control effect; nearly all actives have a fitted effect of over 20% in size
Target sequence (P02791 2-175 limits assumed): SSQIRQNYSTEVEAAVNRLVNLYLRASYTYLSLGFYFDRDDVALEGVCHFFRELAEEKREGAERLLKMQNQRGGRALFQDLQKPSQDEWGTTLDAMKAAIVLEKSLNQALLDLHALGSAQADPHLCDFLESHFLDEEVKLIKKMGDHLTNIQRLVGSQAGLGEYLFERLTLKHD
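Concentration-response curves derived by four-parameter Hill fitting of normalized fluorescence, where compounds displaced 1-AMA from 10 uM horse apoferritin following a brief 10 min room-temperature incubation; propofol titration acted as positive control.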
A549 viability: Nrf2 qHTS screen for inhibitors: counterscreen for cytotoxicity | A549 ARE-Fluc cells, CellTiter-Fluor viability, 18-24 h | 390,000 tested, 0.16% active | AID 504648, 2011 | Potency, µM (titrated, usually from 46 µM), for inactives: at the highest dose activity change, negative = cytotoxicity, actives largely listed as inhibitors; note: potency is the fitted concentration of half-maximal effect; % is set by controls: 0 for no effect and ±100 for the full control effect
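A549 ARE_Fluc cells in 5% FBS OPTI-MEM were exposed to compounds in concentration-response for 18-24 h at 37 deg C. Viability was read by CellTiter-Fluor fluorescence (Ex 405/Em 525) after 30 min, before the luciferase read.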
Giardia killer: Small Molecules that selectively kill Giardia lamblia: qHTS. Giardia lamblia trophozoite viability. activity change, % at 7.66 µM, hits read low. 340,000 tested, 0.15% active. AID 540267, 2011; in the data active = activity change below about -80%; inconclusive = between about -30% and that limit;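 note: parasites exposed to compound for two days anaerobically before the ATP read; % is set by controls: 0 for no effect and ±100 for the full control effect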
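Anaerobic 48 hrs incubation at 37 deg C of 100 trophozoites/well with test compounds; ATPLite 1-Step luminescence, 15-30 min RT, reports cellular ATP as viability.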
Nrf2 ARE act: qHTS of Nrf2 Activators; 410,000 tested, 0.31% active; AREc32 ARE-luciferase reporter (MCF7-derived line), luminescence, 24 h; Potency, µM (top dose mostly 46.1 µM), for inactives: at the highest dose activation, usual class: activators; note: potency is the fitted concentration of half-maximal effect; % of control where 0% means no effect; nearly all actives have a fitted effect of over 65% in size
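Luminescent ARE reporter assay in AREc32_Fluc cells: overnight plating at 37 deg C, 24 hr compound incubation, Steady-Glo added, 30 min RT before reading.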
Numbers without * were called inactive; u = inconclusive; x = no result given; [ ] = dose if it differs, or a comment. Unless noted, calls come from the whole dose curve; as a rule, active = well fitted curve in the direction sought with a large enough effect; inconclusive = small, poorly fitted or top-dose-only effect, or another doubt; inactive = no such curve, though single readings can be large; an effect the other way counts as inactive or inconclusive.

SMILES	Nrf2 inh	mIDH1 inhibitor	Anesthetic bind	A549 viability	Giardia killer	Nrf2 ARE act
O=C(CSc1nnc(CCc2ccccc2)n1-c1ccc(Cl)cc1)c1ccccc1	23.1µM*	-1.9%	-18.6%	u	-12.8	3.7%
CCCN1CNc2c(c(=O)[nH]c(=S)n2CCc2ccsc2)C1	3.4%	x	x	23.7%	u	x
CC(=O)NC(c1ccccc1)c1cc([N+](=O)[O-])c2cccnc2c1O (configuration not stated)	14.6µM*	2.5%	-12.8%	u	-16.5	-1.0%
CCCn1c(-c2ccc(F)cc2)nc2c(NCCCN3CCCCC3C)nc(C)nc21 (configuration not stated)	x	x	-9.4%	x	x	x
Fc1cc(Br)ccc1NC(=S)Nc1ccccc1	8.2%	1.3%	-6.9%	5.9%	-14.8	2.6%
Cc1ccc(-c2nc3c4ccccc4n(Cc4cccc(Cl)c4)c(=O)n3n2)cc1	x	5.2%	-4.5%	-1.4%	x	1.1%
O=C(Nc1ccccc1)c1ccc(S(=O)(=O)N2CCCCC2)cc1	u	-10.6%	3.7%	-7.7%	-1.4	2.9%
COc1ncccc1-c1cc2nc(NCCNC(C)=O)n(C)c(=O)c2s1	x	x	x	x	x	3.55µM*
Cc1cc(/C=N/n2cnnc2)c(C)n1-c1ccc(OCc2ccc(Cl)cc2)cc1	9.2µM*	6.9%	u	-9.6%	8.0	6.2%
CCc1ccccc1Nc1nn2c(=O)c3ccc(C(=O)NCCC4=CCCCC4)cc3nc2s1	u	4.9%	-7.6%	6.6%	x	-0.6%
Cc1nc(N2CCN(C(=O)COc3ccccc3)CC2)c2c(C)c(C)sc2n1	20.6µM*	5.1%	u	-28.6%	9.5	-0.6%
Cc1ccc(-n2cc(CNCCCn3ccnc3C)c(-c3ccc(F)cc3)n2)cc1	-16.4%	0.2%	-13.1%	25.9µM*	11.5	3.8%
COc1ccc2cc(-c3cc(C(=O)OCC(=O)NC4CCS(=O)(=O)C4)c4ccccc4n3)ccc2c1 (configuration not stated)	11.6µM*	-0.1%	47.8%	2.5%	-87.8*	0.3%
CC(/C=N/n1c(-c2ccc(Cl)cc2)n[nH]c1=S)=C\c1ccco1	12.9%	-9.4%	-16.9%	-7.0%	-16.2	2.82µM*
O=C(NC1CCCC1)c1ccc(CSc2nc3ccncc3n2Cc2ccc(F)cc2)cc1	u	-9.0%	-6.9%	1.0%	-24.5	3.6%
Cc1ccc(NS(=O)(=O)c2ccc(C(=O)N3CCN(S(=O)(=O)c4ccccc4)CC3)cc2)cc1	20.6µM*	3.8%	x	-24.6%	9.7	1.1%
Clc1nnc(NN=C2CCCC2)c2ccccc12	u	-0.2%	-17.0%	-1.5%	-9.0	10µM*
CC(=O)c1c(C)[nH]c(C(=O)Nc2cccc(C(F)(F)F)c2)c1C	20.6µM*	4.6%	-6.5%	u	20.5	4.6%
CCCCC[C@H]1CN(CCc2ccccc2)C(=O)[C@@H]1CC(=O)NCc1ccc(OC)cc1	25.9µM*	-6.0%	6.4%	u	6.8	5.3%
Cc1nn(C)c(Cl)c1S(=O)(=O)N1CCC(CO)(CCc2ccccc2)CC1	20.6µM*	3.3%	-11.4%	-10.2%	10.2	0.1%
CC(C)C[C@H]1CNC(=S)N1CC1CCN(CCCCc2ccccc2)CC1	-4.2%	-3.4%	x	-2.1%	7.6	0.4%
Clc1ccccc1C1=CC(c2ccco2)n2ncnc2N1 (configuration not stated)	4.1%	3.8%	132.4%	0.8%	-2.3	11.2µM*
COCCN1C(=O)c2[nH]nc(-c3ccccc3O)c2C1c1ccc(OC)cc1 (configuration not stated)	0.6%	-1.3%	-13.5%	-3.1%	-0.6	0.2%
CC1(C(=O)Nc2cccc3cccnc23)CCN1C(=O)Cc1ccc(Cl)cc1Cl (configuration not stated)	x	x	x	x	x	3.4%
CNC(=O)c1cnn2c(C)cc(C)nc12	-25.0%	x	x	-11.4%	x	x
SMILES	Nrf2 inh	mIDH1 inhibitor	Anesthetic bind	A549 viability	Giardia killer	Nrf2 ARE act
CCN(C(=O)CSc1nnc(-c2cc(OC)c(OC)c(OC)c2)o1)c1ccccc1	-14.0%	-3.6%	-3.0%	1.6%	x	7.6%
O=C(c1cc(S(=O)(=O)N2CCCCC2)ccc1Cl)N1CCOCC1	-0.5%	0.0%	-8.2%	-0.9%	-8.3	0.2%
CCCCCn1c(Sc2nc3ccccc3s2)nc2c1c(=O)[nH]c(=O)n2C	16.4µM*	8.4%	u	-9.9%	-6.0	7.7%
C=CCC[C@@H](Cc1ccc(F)cc1)C(=O)OC[C@@H](NC(=O)[C@H](CC=C)CC(=O)N(CCO)Cc1ccccc1)c1ccccc1	u	8.3%	x	u	-8.7	-0.1%
C/C(=N\NC(=O)c1c(Cl)c(C)nn1C)c1cccc(NC(=O)c2cccc(F)c2)c1	9.2µM*	-1.5%	u	0.0%	7.9	3.7%
O=C1c2ccccc2-c2onc3ccc(Oc4ccccc4)c1c23	u	0.4%	-19.6%	u	-2.9	7.08µM*
Cc1ccc(-c2nc3cc(Cl)ccc3o2)cc1NC(=O)c1cc2ccccc2o1	u	-13.7%	-8.4%	3.9%	x	12.6%
CC(C)(C)OC(=O)NCCCC[C@H](NC(=O)c1[nH]cnc1C(=O)Nc1ccccc1)C(=O)OC(C)(C)C	u	-2.2%	-17.2%	-19.4%	1.9	-2.3%
O=C(NCc1cccc(Cl)c1)c1cc(COc2ccc3ncccc3c2)on1	10.3µM*	-0.2%	u	-26.1%	-12.5	4.4%
COc1ccc(/C=C2\CCC/C(=C\C=N\N(C)C)C2=O)cc1	-26.5%	0.4%	u	-13.6%	-5.9	14.1µM*
Cc1c(N=Nc2c(-c3ccc([N+](=O)[O-])cc3)[nH]n(C(N)=S)c2=O)cccc1[N+](=O)[O-]	18.4µM*	-10.6%	-10.0%	u	-15.8	2.9%
CCCn1c(CN2CCN(c3cccc(Cl)c3)CC2)nc2c1c(=O)n(C)c(=O)n2C	18.4µM*	5.8%	-6.0%	-25.9%	2.6	-0.4%
CC(=O)c1c(C)[nH]c(C(=O)OCc2ccc(F)cc2Cl)c1C	13µM*	1.5%	-5.6%	-13.3%	12.8	5.8%
COc1ccc(O[C@H]2C=C[C@@H](c3ccccc3)O[C@H]2COC(=O)CC/C(C)=N\O[C@@H](C)c2cn([C@H]3COC[C@H]3O)nn2)cc1	x	x	5.2%[15.3 µM]	x	x	x
CCOC(=O)C1=CC[C@@H](c2ccccc2)N(S(=O)(=O)c2ccc(C)cc2)[C@H]1/C=C/c1ccccc1	x	x	x	x	x	-0.9%
